According to PubChem BioAssay AID2283304 (EPA ToxCast):
Records with an inconclusive call do not appear. Activity calls are given as the source filed them. The calls were made as follows: active = hit-call score of the fitted dose curve at least 0.9, where 1 is the maximum; inconclusive = response in the unintended direction; inactive = score below 0.9.

biological target: rat Galanin Receptor, Galr1 (gene 50577) (UniProt Q62805); experiment: NVS_GPCR_rGalanin: NovaScreen (NVS) G Protein-Coupled Receptor Assay for rat Galanin Receptor
Sequence (Q62805 whole entry, looked up): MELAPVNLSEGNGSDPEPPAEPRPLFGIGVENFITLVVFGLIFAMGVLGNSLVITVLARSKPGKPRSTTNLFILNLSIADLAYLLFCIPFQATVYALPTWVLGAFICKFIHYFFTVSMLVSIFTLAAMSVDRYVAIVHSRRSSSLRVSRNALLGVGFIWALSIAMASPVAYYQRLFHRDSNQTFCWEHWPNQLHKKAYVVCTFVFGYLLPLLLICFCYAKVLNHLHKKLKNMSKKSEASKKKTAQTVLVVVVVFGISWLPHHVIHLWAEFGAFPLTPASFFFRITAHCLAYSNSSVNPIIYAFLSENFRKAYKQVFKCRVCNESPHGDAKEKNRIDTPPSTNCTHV
Experimental: NVS_GPCR_rGalanin is a biochemical, single-readout assay that uses extracted gene-proteins from Rat brain membranes in a tissue-based cell-free assay. Measurements were taken 2 hours after chemical dosing in a 96-well plate.NVS_GPCR_rGalanin is one of one assay component(s) measured or calculated from the NVS_GPCR_rGalanin assay. It is designed to make measurements of radioligand binding, a form of binding reporter, as detected with scintillation counting signals by Filter-based radiodetection technology.Data from the assay component NVS_GPCR_rGalanin was analyzed into 1 assay endpoint. This assay endpoint, NVS_GPCR_rGalanin, was analyzed in the positive analysis fitting direction relative to DMSO as the negative control and baseline of activity. Using a type of binding reporter, loss-of-signal activity can be used to understand changes in the binding as they relate to the gene Galr1. Furthermore, this assay endpoint can be referred to as a primary readout, because the performed assay has only produced 1 assay endpoint. To generalize the intended target to other relatable targets, this assay endpoint is annotated to the gpcr intended target family, where the subfamily is rhodopsin-like receptor.
Binding assays used specific radioligands (tritiated, iodinated) with non-radioactive competitive displacement ligands in agonist or antagonist protocols (as indicated) and various reference compounds and inhibitors to titrate specific binding to receptors and transporters. Most enzyme assays (CYPs, kinases, phosphatases, proteases, HDACs) used recombinant protein and specific substrates (fluorescence mostly, some colorimetric and radioactive) and inhibitors, followed by a biochemical separation of substrate and product. All assays for the biochemical HTS were initially run in duplicate at a single concentration (10 uM for CYP450 assays and 25 uM for all others). Assay-chemical combinations meeting a pre-defined threshold (e.g., 30% inhibition and other criteria defined below) were then run in singleton concentration-response format with maximum concentration of 20 uM for CYPs and 50 uM for all others. Each assay was run with positive and negative controls, and concurrent controls on every plate. The follow-up (secondary) screen tested active chemical-pairs in concentration series, as well as a few additional assays not tested in the primary screen, some selected negative inactives, and several cases re-run in the concentration series for confirmatory purposes.

Compound	outcome	AC50
Cc1cc(O)ccc1Cl	inactive	
CN(C)C(=O)Cl	inactive	
CCCCCCCCCCC	inactive	
O=c1ccc2ccccc2o1	inactive	
CC(C)=CCCC(C)=CC=O	inactive	
CCCCc1ccc2c(n1)[C@@H](c1ccc(OC)cc1C[C@H](C)C(=O)O)[C@H](C(=O)O)[C@H]2c1ccc2c(c1)OCO2	inactive	
CCC[CH2][Sn]([Cl])([CH2]CCC)[CH2]CCC		3.99 µM (active)
c1ccc2c(c1)-c1cccc3c1c-2cc1ccccc13	inactive	
COS(C)(=O)=O	inactive	
CCCCCCCCCCO	inactive	
CCN1CCC2(CC1)COc1cc3c(cc12)N(C(=O)c1ccc(-c2ccc(-c4nnc(C)o4)cc2C)cc1)CC3	inactive	
CC(C)NCC(O)c1ccc(O)c(O)c1 (stereo unspecified)	inactive	
CC(C)(c1ccccc1)c1ccc(O)c(C(C)(C)c2ccccc2)c1	inactive	
O=C(O)C1C(C(=O)O)C2(Cl)C(Cl)=C(Cl)C1(Cl)C2(Cl)Cl (stereo unspecified)	inactive	
Cc1cccc(C)c1O	inactive	
C=CCC1=C(C)C(OC(=O)C2C(C=C(C)C)C2(C)C)CC1=O (stereo unspecified)	inactive	
